# According to PubChem BioAssay:
# Where “and” joins values, the source holds several entries; their conditions need not be identical. Equal values may be shown once. More than one record can exist for a structure, and the calls need not agree. Calls of active or inactive are those of the source.
# Legend:
# [1] = test system: PRMT1 (protein arginine N-methyltransferase 1); assay: small molecules binding arginine methyltransferase PRMT1 – biochemical, small-molecule microarray, 635 nm fluorescence, primary screen (AID 1088); conditions: higher = more signal;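 further: binding of Prmt1 protein to compounds spotted on small-molecule microarray slides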
# [2] = growth effects on S. cerevisiae YJM789 – YJM789 clinical isolate, OD600, 24 h, basal, primary screen (AID 1089); conditions: higher = more signal, called active from +8 up or from −8 down;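 further: growth of clinical yeast isolate S. cerevisiae YJM 789 seeded 1000 cells per well; test concentration not given here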
# [3] = S. pombe growth modifiers, basal conditions – strain 972, OD600, 24 h, no modulator, primary screen (AID 1090);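 further: basal condition with compound alone and no growth modifier present; test concentration not given here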; conditions: S. pombe 972 growth, higher = more signal, called active from +8 up or from −8 down
# [4] = budding yeast growth modifiers under rapamycin – strain BY4716, OD600, 96 h, primary screen (AID 1091); further: test concentration not given here; conditions: S. cerevisiae BY4716 + rapamycin, higher = more signal, called active from +8 up or from −8 down
# [5] = biological target: Torsin-1A-interacting protein 2 (Homo sapiens) (UniProt Q8NFQ8); assay: small molecules binding lysate-expressed LULL1 – cell lysate, human LULL1 lysate, 635/667 nm fluorescence, primary screen (AID 1092); conditions: small-molecule microarray, hLULL1 lysate binding, 635 nm fluorescence; higher = more signal;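 further: probe is lysate of COS7 cells overexpressing human LULL1; score merges per-feature 667 nm fluorescence with signal-to-noise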
# Torsin-1A-interacting protein 2 (Homo sapiens), sequence (Q8NFQ8 whole entry, looked up): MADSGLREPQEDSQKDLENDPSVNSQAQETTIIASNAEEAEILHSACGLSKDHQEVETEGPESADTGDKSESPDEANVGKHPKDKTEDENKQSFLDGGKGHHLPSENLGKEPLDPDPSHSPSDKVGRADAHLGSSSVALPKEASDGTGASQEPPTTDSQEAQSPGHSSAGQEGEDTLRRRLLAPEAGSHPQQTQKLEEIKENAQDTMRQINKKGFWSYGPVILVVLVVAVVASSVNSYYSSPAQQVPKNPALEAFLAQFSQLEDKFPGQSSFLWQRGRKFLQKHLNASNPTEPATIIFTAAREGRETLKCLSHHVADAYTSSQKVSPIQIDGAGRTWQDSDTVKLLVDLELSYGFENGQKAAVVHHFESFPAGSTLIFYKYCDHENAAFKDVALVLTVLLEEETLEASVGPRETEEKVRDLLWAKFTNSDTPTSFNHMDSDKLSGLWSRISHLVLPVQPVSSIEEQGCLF
# [6] = optical density change of DRC41 E. coli – strain DRC41, OD650, 24 h, E. coli filamentation project, primary screen (AID 1093);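 further: MC1000 strain lacking acrAB efflux and sulA so SOS filamentation is blocked; test concentration not given here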; conditions: E. coli DRC41 growth, higher = more signal, called active from +8 up or from −8 down
# [7] = probe aLefty2 binding to arrayed compounds – biochemical, biotinylated probe, 635/667 nm fluorescence, primary screen (AID 1094); conditions: small-molecule microarray, higher = more signal;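 further: score merges spot fluorescence near 667 nm with spot signal-to-noise ratio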
# [8] = test system: Noggin (protein binding on small-molecule microarray); assay: small molecules binding Noggin protein – biochemical, 635/667 nm fluorescence, primary screen (AID 1095); conditions: 635 nm fluorescence, higher = more signal;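 further: score merges 667 nm feature fluorescence with signal to noise over triplicate slides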
# [9] = biological target: Neurogenic locus notch homolog protein 3 (Homo sapiens) (UniProt Q9UM47); assay: small molecules binding NOTCH3 protein – biochemical, 635/667 nm fluorescence, primary screen (AID 1096); conditions: small-molecule microarray, 635 nm fluorescence, higher = more signal
# Neurogenic locus notch homolog protein 3 (Homo sapiens), sequence (Q9UM47 whole entry, looked up): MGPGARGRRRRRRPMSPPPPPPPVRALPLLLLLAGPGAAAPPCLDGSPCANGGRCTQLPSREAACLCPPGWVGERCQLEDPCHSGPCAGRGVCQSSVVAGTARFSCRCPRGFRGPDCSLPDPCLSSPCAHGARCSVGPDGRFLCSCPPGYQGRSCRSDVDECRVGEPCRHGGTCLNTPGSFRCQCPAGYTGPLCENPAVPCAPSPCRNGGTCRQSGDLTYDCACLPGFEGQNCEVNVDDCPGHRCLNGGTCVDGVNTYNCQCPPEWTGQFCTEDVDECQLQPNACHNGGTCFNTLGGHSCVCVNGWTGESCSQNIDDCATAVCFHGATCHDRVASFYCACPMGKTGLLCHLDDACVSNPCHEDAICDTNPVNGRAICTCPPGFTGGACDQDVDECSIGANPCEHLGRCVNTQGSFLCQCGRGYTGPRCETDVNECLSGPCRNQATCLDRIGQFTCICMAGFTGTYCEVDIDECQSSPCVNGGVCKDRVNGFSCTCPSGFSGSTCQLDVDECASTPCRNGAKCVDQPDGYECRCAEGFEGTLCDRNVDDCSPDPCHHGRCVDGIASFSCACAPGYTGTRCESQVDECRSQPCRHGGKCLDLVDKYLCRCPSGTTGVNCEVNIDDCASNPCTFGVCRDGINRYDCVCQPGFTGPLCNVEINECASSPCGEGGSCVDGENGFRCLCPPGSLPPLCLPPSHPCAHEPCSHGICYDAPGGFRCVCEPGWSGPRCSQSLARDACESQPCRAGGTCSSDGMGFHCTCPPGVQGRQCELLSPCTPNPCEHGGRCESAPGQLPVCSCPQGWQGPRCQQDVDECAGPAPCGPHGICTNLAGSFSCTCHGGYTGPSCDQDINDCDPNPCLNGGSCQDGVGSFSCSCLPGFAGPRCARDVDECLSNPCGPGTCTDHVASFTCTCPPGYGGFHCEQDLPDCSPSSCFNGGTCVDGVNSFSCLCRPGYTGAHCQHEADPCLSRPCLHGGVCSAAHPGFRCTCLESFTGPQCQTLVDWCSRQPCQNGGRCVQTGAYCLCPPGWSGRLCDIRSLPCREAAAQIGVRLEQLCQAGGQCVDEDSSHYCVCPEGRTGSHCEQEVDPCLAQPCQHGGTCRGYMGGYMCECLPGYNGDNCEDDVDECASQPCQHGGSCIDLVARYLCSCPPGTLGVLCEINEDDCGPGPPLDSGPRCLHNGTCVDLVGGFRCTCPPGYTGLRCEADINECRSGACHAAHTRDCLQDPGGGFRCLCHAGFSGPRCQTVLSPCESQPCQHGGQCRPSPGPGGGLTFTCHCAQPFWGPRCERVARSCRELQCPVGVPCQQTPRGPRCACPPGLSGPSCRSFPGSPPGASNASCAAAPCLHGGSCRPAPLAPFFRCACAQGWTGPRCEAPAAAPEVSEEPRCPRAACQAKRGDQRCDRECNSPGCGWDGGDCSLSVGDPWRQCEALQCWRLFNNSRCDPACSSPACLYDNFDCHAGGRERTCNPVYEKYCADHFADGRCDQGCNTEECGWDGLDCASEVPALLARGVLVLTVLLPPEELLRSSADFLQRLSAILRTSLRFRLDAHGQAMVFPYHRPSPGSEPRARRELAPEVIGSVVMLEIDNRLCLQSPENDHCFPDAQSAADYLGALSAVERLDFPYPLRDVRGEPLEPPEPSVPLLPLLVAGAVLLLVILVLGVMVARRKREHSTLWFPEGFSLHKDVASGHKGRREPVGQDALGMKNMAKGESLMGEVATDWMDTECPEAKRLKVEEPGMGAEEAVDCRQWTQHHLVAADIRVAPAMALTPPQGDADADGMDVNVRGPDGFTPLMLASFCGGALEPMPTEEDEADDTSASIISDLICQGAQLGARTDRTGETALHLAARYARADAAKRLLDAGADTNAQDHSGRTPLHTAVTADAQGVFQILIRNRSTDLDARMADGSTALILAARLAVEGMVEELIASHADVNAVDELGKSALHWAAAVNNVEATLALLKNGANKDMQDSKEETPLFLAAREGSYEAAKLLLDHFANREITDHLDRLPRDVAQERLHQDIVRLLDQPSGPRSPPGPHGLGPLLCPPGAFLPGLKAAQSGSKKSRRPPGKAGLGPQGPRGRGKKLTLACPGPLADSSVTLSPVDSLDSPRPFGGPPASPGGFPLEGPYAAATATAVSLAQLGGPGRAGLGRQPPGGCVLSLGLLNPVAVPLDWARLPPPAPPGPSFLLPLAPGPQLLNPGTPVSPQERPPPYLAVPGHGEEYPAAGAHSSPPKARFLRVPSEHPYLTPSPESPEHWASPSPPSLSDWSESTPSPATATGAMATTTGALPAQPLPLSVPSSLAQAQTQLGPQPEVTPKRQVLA
# [10] = probe aEGFR binding to arrayed compounds – biochemical, biotinylated probe, 635/667 nm fluorescence, primary screen (AID 1097); conditions: small-molecule microarray, higher = more signal;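 further: probe is a biotinylated anti-EGFR antibody binding compounds printed on slides; score combines fluorescence near 667 nm and signal to noise of each spot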
# [11] = test system: Plasmodium falciparum Sir2 (PF13_0152, Sir2A); assay: Plasmodium falciparum Sir2A binding compounds – biochemical, small-molecule microarray, 635 nm fluorescence, primary screen (AID 1098); conditions: fluorescence 635 nm, higher = more signal;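 further: score merges spot fluorescence intensity with its signal-to-noise ratio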
# [12] = probe aDKK1 binding to arrayed compounds – biochemical, biotinylated probe, 635/667 nm fluorescence, primary screen (AID 1099); conditions: small-molecule microarray, higher = more signal;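 further: score merges 667nm spot fluorescence with signal to noise across triplicate slides; reference of the scale not given here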
# [13] = probe aCHRDL2 binding to arrayed compounds – biochemical, biotinylated probe, 635/667 nm fluorescence, primary screen (AID 1100); conditions: small-molecule microarray, higher = more signal
# [14] = change in splice reporter luminescence, either direction, cell-based, HEK293, spliceosome inhibition project, primary screen (AID 1101); conditions: HEK293 splicing luciferase reporter, 24 h, higher = more signal, called active from +8 up or from −8 down;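 further: HEK293 cells carrying a splicing-competent luciferase reporter gene; test concentration not given here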
# [15] = biological target: Fibroblast growth factor 10 (Homo sapiens) (UniProt O15520); assay: compounds binding fibroblast growth factor 10 – biochemical, small-molecule microarray, 635 nm fluorescence, primary screen (AID 1102); conditions: FGF10 binding, fluorescence 635 nm, higher = more signal
# Fibroblast growth factor 10 (Homo sapiens), sequence (O15520 whole entry, looked up): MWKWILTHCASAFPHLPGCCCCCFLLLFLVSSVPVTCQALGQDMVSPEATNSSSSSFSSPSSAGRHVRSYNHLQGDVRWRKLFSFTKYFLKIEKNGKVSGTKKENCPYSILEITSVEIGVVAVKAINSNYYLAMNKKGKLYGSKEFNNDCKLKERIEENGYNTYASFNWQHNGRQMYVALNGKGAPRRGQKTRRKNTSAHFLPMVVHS
# [16] = test system: glycogen synthase kinase-3 (GSK3A per assay name; protocol says GSK3B); assay: compounds binding glycogen synthase kinase-3 – biochemical, small-molecule microarray, 635 nm fluorescence, GSK3A, primary screen (AID 1103); conditions: fluorescence 635 nm, higher = more signal; further: the record names both GSK3A and GSK3B
# [17] = biological target: Epidermal growth factor receptor (Homo sapiens) (UniProt P00533); assay: compounds binding epidermal growth factor receptor – biochemical, small-molecule microarray, 635 nm fluorescence, primary screen (AID 1104); conditions: EGFR binding, higher = more signal;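 further: score merges 667 nm emission intensity with spot signal to noise over triplicate slides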
# Epidermal growth factor receptor (Homo sapiens), sequence (P00533 whole entry, looked up): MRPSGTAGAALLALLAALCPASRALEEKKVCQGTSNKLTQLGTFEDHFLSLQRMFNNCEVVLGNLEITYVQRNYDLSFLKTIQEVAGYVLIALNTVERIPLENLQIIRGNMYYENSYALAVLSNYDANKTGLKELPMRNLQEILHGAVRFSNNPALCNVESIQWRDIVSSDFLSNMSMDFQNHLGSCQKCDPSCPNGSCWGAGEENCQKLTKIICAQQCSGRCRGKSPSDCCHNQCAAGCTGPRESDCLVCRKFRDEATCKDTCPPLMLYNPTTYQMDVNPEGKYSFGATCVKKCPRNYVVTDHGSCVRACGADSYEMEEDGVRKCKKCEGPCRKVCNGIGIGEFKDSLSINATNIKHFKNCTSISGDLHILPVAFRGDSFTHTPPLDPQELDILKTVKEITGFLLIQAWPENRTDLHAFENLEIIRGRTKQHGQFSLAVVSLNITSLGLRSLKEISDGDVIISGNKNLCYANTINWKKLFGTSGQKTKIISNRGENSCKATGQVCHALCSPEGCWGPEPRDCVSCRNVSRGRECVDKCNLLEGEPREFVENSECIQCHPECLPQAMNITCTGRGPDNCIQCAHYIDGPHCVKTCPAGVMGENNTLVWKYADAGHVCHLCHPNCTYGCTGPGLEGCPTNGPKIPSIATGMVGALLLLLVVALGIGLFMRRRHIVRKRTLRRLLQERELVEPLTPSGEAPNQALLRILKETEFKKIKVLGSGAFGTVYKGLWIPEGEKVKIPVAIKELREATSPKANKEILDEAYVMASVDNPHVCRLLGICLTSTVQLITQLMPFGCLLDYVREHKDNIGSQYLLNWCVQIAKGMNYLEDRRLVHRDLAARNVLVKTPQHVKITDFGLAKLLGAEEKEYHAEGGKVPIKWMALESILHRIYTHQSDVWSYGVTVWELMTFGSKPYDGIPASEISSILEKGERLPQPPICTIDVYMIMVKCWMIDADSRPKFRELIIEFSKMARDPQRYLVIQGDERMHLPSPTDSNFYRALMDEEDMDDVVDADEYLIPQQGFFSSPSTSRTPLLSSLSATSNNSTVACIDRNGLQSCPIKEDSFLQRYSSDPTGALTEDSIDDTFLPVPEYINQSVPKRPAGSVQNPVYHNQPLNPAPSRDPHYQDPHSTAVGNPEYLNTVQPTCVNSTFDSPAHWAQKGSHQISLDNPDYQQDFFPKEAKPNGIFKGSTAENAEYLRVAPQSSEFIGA
# [18] = biological target: Follistatin-related protein 3 (Homo sapiens) (UniProt O95633); assay: compounds binding follistatin-related protein 3 – biochemical, small-molecule microarray, 635 nm fluorescence, primary screen (AID 1105); conditions: FSTL3 binding, higher = more signal;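 further: score merges emission near 667 nm and signal to noise per printed spot across three slides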
# Follistatin-related protein 3 (Homo sapiens), sequence (O95633 whole entry, looked up): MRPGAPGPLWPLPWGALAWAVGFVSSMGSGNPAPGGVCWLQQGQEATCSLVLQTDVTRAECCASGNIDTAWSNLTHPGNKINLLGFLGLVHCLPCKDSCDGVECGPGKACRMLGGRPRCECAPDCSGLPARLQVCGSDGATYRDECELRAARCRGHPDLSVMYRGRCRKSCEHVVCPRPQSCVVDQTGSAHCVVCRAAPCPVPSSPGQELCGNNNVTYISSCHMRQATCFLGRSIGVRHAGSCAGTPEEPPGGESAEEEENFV
# [19] = biological target: Dickkopf-related protein 1 (Homo sapiens) (UniProt O94907); assay: small molecules binding DKK1 protein – biochemical, small-molecule microarray, 635 nm fluorescence scan, primary screen (AID 1106); conditions: higher = more signal;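 further: score merges emission near 667 nm with signal to noise over three replicate slides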
# Dickkopf-related protein 1 (Homo sapiens), sequence (O94907 whole entry, looked up): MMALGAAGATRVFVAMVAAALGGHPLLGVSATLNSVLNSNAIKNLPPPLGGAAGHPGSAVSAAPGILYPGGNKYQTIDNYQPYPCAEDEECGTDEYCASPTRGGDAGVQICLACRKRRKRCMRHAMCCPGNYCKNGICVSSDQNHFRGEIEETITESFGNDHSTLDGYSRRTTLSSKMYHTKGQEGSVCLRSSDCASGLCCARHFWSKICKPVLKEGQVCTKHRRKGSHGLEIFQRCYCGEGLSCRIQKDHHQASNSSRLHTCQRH
# [20] = test system: Inhibin beta A chain (activin A); assay: small molecules binding activin A – biochemical, small-molecule microarray, 635 nm fluorescence scan, primary screen (AID 1107); conditions: INHBA, higher = more signal;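 further: mouse activin A protein probed at 4.33 µg/mL on printed slides; score merges bound-protein fluorescence near 667 nm with spot signal-to-noise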
SMILES,composite z-score [1],z-score [2],z-score [3],z-score [4],composite z-score [5],z-score [6],composite z-score [7],composite z-score [8],composite z-score [9],composite z-score [10],composite z-score [11],composite z-score [12],composite z-score [13],z-score [14],composite z-score [15],composite z-score [16],composite z-score [17],composite z-score [18],composite z-score [19],composite z-score [20]
Cc1cc2c(nc1C)CCCN2CC(C)ON=C[C@@H](C)[C@H](OCc1ccccc1)C(C)C (stereo not given in full),-1.37,0.481 (inactive),0.514 (inactive),1.24 (inactive),-0.817,0.448 (inactive),-0.134,0.41,0.298,-0.068,-0.146,-0.14,-0.499,0.332 (inactive),-0.375,-0.857,0.0333,-0.0161,0.227,0.622
CO[C@@H]1COC(=O)[C@H](Cc2ccccc2)NC(=O)CC=C[C@@H](C)[C@H](OC)COC(=O)[C@@H](C)NC(=O)CC=C[C@H]1C,1.53 and 1.15,-0.706 (inactive) and -0.356 (inactive),-1.71 (inactive) and -1.2 (inactive),-0.916 (inactive) and -0.753 (inactive),0.469 and -0.0887,-0.0559 (inactive) and 0.361 (inactive),-0.217 and -0.393,1.45 and 1.06,1.07 and 0.862,-0.0616 and -0.0438,1.58 and 0.899,-0.447 and -0.987,-1.06 and -1.37,-1.14 (inactive) and -1.29 (inactive),0.497 and 0.956,1.07 and 0.496,0.882 and 0.64,1.29 and 0.876,0.696 and 1.67,1.42 and 0.336
C=CCN(CCCC)C(=O)C(c1cccs1)N(C(=O)/C=C\C(=O)O)c1c(Cl)cccc1CO (stereo not given),-0.663 and -0.538,0.135 (inactive) and 0.537 (inactive),-0.266 (inactive) and 1.12 (inactive),-0.548 (inactive) and -0.522 (inactive),0.376 and 0.744,0.224 (inactive) and -0.174 (inactive),0.148 and -0.235,-1.97 and -2.53,-2.02 and -1.33,-0.451 and -0.328,0.129 and 1.61,-0.0631 and -0.131,1.25 and 0.906,0.173 (inactive) and 0.771 (inactive),-2.81 and -1.97,-0.944 and -0.892,-2.16 and -2.02,-1.44 and -2.65,-3.42 and -2.44,-3.52 and -2.04
CCOC(=O)C[C@H]1[C@H](OC(=O)c2ccccc2-c2ccccc2)[C@@H](NC(=O)c2ccccc2)c2cc(OCCCO)ccc2N1C(=O)c1ccc2ccccc2n1,-0.0222 and 1.19,-0.0469 (inactive) and -0.78 (inactive),-0.19 (inactive) and 0.209 (inactive),-0.0952 (inactive) and 0.0526 (inactive),0.549 and 1.01,1.02 (inactive) and -0.728 (inactive),-0.0437 and 0.0212,0.357 and 0.843,0.481 and 0.737,0.0323 and -0.0815,-0.134 and 0.522,0.298 and -0.106,0.229 and 0.0414,-0.0583 (inactive) and -0.0708 (inactive),0.97 and 0.586,0.612 and 0.576,0.284 and 0.207,0.47 and 0.8,0.452 and 0.19,0.227 and 0.981
C=CC[C@@H](O)c1ccc(O)c(F)c1,-0.508 and -0.514,0.442 (inactive) and -0.907 (inactive),-0.6 (inactive) and -1.52 (inactive),-0.389 (inactive) and -1.67 (inactive),-0.471 and -1.19,0.336 (inactive) and 1.94 (inactive),-0.0329 and -0.0221,-2.36 and -0.702,-1.4 and -0.883,-0.384 and -0.381,0.358 and 0.514,-0.388 and -0.293,0.92 and 0.751,-0.55 (inactive) and -1.23 (inactive),-1.38 and -0.756,-1.43 and -0.85,-1.81 and -1.65,-2.63 and -1.02,-1.95 and -0.898,-2.07 and -0.334
C=CCN(C(=O)C1N(CCCCCCO)C(=O)C2C(C(=O)O)C3C=CC21O3)C(C)(C)C (stereo not given),-0.334 and -0.47,-0.686 (inactive) and -0.559 (inactive),-1.43 (inactive) and -0.867 (inactive),-0.235 (inactive) and -0.724 (inactive),-0.773 and 2.17,0.137 (inactive) and -0.31 (inactive),-0.231 and -0.0217,-2.53 and -1.64,-0.763 and -1.42,-0.253 and -0.375,2.09 and 0.74,-0.164 and -0.432,0.991 and 1.09,0.717 (inactive) and 1.5 (inactive),-2.17 and -2.31,-1.18 and -1.05,-2.13 and -1.6,-2.45 and -1.52,-3.24 and -3.14,-3.68 and -2.77
C=CC[C@@H](O)c1ccc(OCCO)cc1,0.347 and -0.516,-2.53 (inactive) and -2.22 (inactive),-10.4 (active) and -1.63 (inactive),-0.121 (inactive) and -0.238 (inactive),-0.821 and -0.479,0.638 (inactive) and 0.664 (inactive),0.0698 and 0.066,0.29 and -0.934,-1.03 and -0.668,-0.272 and -0.305,0.153 and 0.572,-0.458 and -0.292,0.644 and 0.889,-1.87 (inactive) and -2.09 (inactive),-0.906 and -0.929,0.512 and -0.567,-0.798 and -1.61,0.132 and -0.565,-0.751 and -1.58,-0.911 and -1.46
C=CCN(C(=O)C(c1cccs1)N(CCOCCO)C(=O)/C=C\C(=O)O)c1ccc(OC)cc1 (stereo not given),-1.56 and -0.685,-2.54 (inactive) and -0.463 (inactive),-0.314 (inactive) and -2.05 (inactive),-1.51 (inactive) and -0.835 (inactive),-1.45 and -0.709,2.74 (inactive) and 2.71 (inactive),-0.25 and -0.299,-0.482 and -1.39,-1.2 and -0.655,-0.172 and -0.316,-1.53 and -0.0146,-0.626 and -0.357,-0.183 and 0.97,-1.88 (inactive) and -1.58 (inactive),-0.934 and -0.942,-0.903 and -0.645,-0.254 and -1.5,-0.603 and -1.07,-0.151 and -2.76,-0.539 and -0.186
